# Nrf2 inh = Nrf2 qHTS screen for inhibitors; A549 ARE-Fluc reporter, luciferase luminescence, 18-24 h; Potency, µM (titrated, usually from 46 µM), inactives show at the highest dose activity change, negative = inhibition, usual class: inhibitors; actives 2.1% (n = 360,000); further: potency means the concentration at half of the fitted maximal effect; on the % scale 0 is the no-effect control and ±100 the full control effect; nearly all actives have a fitted effect of over 60% in size
#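 Nrf2 activity is the BugLite luminescence, read 15 min after reagent at room temperature, following CellTiter-Fluor cytotoxicity readout (30 min, 37C). Compound titrations were applied for 18-24 h to 5000 A549 ARE_Fluc cells/well in 5% FBS OPTI-MEM.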
# Nrf2 ARE act = qHTS of Nrf2 Activators; AREc32 ARE-luciferase reporter (MCF7-derived line), luminescence, 24 h; Potency, µM (highest dose often 46.1 µM), without a hit: at the highest dose activation, most hits filed as activators; actives 0.31% (n = 410,000); further: potency means the concentration at half of the fitted maximal effect; % of control where 0% means no effect; nearly all actives have a fitted effect of over 65% in size
#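 Nrf2 activation is followed as ARE-luciferase induction in the AREc32 line after one day of compound treatment; luminescence is read with Steady-Glo.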
# miR-21 act = qHTS Assay for Modulators of miRNAs and/orActivators of miR-21 | 340,000 tested, under 10 active | Potency, µM (titrated, usually from 38.3 µM), for inactives: at the highest dose activity change, positive = activation, actives largely listed as activators | AID 2288, 2010 | HeLa miR-21 FLuc reporter, luciferase, 48 h;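 further: % of control where 0% means no effect; miR-21 action dims this reporter so a rising signal means less miR-21 action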
#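 Compounds were titrated across several concentrations (up to approximately 40 uM) and incubated 48 hours with HeLa miR-21-FLuc reporter cells (miR-21 target sequence downstream of FLuc, endogenous miR-21). Readout was firefly luciferase luminescence after lytic detection reagent.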
# A549 tox = Nrf2 qHTS screen for inhibitors: counterscreen for cytotoxicity; A549 ARE-Fluc cells, CellTiter-Fluor viability, 18-24 h; Potency, µM (titrated, usually from 46 µM), without a hit: top-dose activity change, negative = cytotoxicity, hits mostly inhibitors; actives 0.16% (n = 390,000); AID 504648, 2011; further: potency means the concentration at half of the fitted maximal effect; on the % scale 0 is the no-effect control and ±100 the full control effect
#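 Cytotoxicity counterscreen: CellTiter-Fluor fluorescence was measured in A549 ARE_Fluc cells after 18-24 h of compound exposure in a concentration series. The subsequent BugLite luminescent read reports ARE-luciferase activity.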
# GRP78 ERSR act = qHTS for Inducers of the Endoplasmic Reticulum Stress Response (ERSR) in Human Glioma: qHTS. U87-MG GRP78 promoter luciferase reporter, 16 h. Potency, µM, for the others: at the top dose activation, usual class: activators. actives 0.02% (n = 420,000); further: potency means the concentration at half of the fitted maximal effect; series mostly up to about 76 µM; % of control where 0% means no effect; nearly all actives have a fitted effect of over 35% in size
#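 ERSR induction read as luciferase luminescence (Bright-Glo, 10 min at room temperature) in stably transfected human U87-MG glioma cells exposed to compounds for 16 h, using GRP78 as sensor.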
# TSG101-PTAP inh = qHTS Assay for Iinhibitors of HIV-1 Budding by Blocking the Interaction of PTAP/TSG101; Fluorescence polarization, FITC-PTAP peptide / Tsg101 binding; Potency, µM (series often up to 115 µM), for the others: at the top dose activity change, negative = inhibition, actives largely listed as inhibitors; 340,000 tested, under 10 active; AID 493005, 2010; Tumor susceptibility gene 101 protein (Homo sapiens), Q99816; active means well fitted inhibition curve with a large enough effect in the main read-out, with a control signal flat, not every such curve was filed as active; inconclusive means small, poorly fitted or top-dose-only effect, or effect the other way, or a change in a side signal; inactive means no such curve, though single readings can be large or run the other way; further: potency means the concentration at half of the fitted maximal effect; % of control where 0% means no effect
# Target sequence (Q99816 whole entry, looked up): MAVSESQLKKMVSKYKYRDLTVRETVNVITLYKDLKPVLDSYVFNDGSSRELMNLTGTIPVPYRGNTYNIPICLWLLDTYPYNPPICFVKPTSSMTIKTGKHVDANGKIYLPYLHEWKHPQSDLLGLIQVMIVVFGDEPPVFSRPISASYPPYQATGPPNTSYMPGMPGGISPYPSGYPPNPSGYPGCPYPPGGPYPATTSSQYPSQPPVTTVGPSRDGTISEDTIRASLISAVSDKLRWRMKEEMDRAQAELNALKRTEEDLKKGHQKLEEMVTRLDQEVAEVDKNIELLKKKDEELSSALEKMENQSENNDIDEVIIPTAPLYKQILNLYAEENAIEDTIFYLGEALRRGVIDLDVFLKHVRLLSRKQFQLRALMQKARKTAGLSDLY
#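 FP read-out: FITC-PTAP peptide, 50 nM final, binding Tsg101 binding domain, 10 uM final; 20 min, r.t.; 10 mM HEPES pH 7.5, 0.15 M NaCl, 0.01% Tween 20, 3 mM EDTA, 0.1 mM TCEP.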
# The depositor's hits bear a star; u = inconclusive; x = not tested or not shown; [ ] = another dose, or the depositor's remark. Most compounds without a hit are left out; they make up all but 2.1% or so of the library. Unless noted, the call rests on the fitted dose curve; in most records, active means well fitted curve in the direction sought with a large enough effect; inconclusive means small, poorly fitted or top-dose-only effect, or another doubt; inactive means no such curve, though single readings can be large; an effect the other way counts as inactive or inconclusive.
SMILES,Nrf2 inh,Nrf2 ARE act,miR-21 act,A549 tox,GRP78 ERSR act,TSG101-PTAP inh
CN(C)c1ccc(/C=C/c2cc[n+](C)c3ccc4ccccc4c23)cc1,x,x,x,x,-10.0%,x
CC(C)[C@H](NC(=O)c1ccc([N+](=O)[O-])cc1Cl)C(=O)N1CCN(C/C=C/c2ccccc2)CC1,23.1µM*,6.0%,x,u,-2.7%,-6.4%
CC(=O)c1c(C)[nH]c(C(=O)CSc2nnc(C3CCCCC3)n2N)c1C,20.6µM*,0.0%,2.9%,-9.4%,-1.5%,-2.7%
[O-]/[N+](=C\c1ccccc1)[C@@H]1CCCC[C@@H]1/[N+]([O-])=C/c1ccccc1,-6.1%,-0.2%,-2.2%,-2.6%,4.8%,-0.2%
C[C@@H](NC(=O)c1coc(=O)c(Br)c1)c1ccccc1,u,11.2µM*,-1.1%,-12.0%,-17.3%,-5.4%
Cc1ccc(O)c(NC(=S)NC(=O)/C=C/c2ccccc2)c1,-1.3%,11.2µM*,-0.1%,-4.4%,-2.7%,-3.6%
CCN(CC)c1ccc(/C=N/NC(=O)c2cccc(S(=O)(=O)N3CCOCC3)c2)cc1,u,3.9%,1.3%,-19.9%,-5.2%,-9.5%
O=C(O)/C=C/c1ccc(S(=O)(=O)Nc2ccc(OCc3ccccc3)cc2)cc1,7.5%,0.4%,-3.5%,-1.7%,6.3%,-7.1%
O=C(NCC(c1ccco1)N1CCCCC1)c1ccc(NS(=O)(=O)c2ccc(F)cc2)cc1 (configuration not stated),2.1%,0.5%,3.0%,-8.9%,-7.6%,-1.3%
O=C(CCCN1C(=O)/C(=C/c2ccccc2Cl)SC1=S)NNC(=O)c1ccncc1,25.9µM*,-1.0%,28.7%,-30.6%,-16.1%,-3.1%
Cc1ncc(C[n+]2csc(C)c2C)c(N)n1,1.6%,1.6%,-2.6%,4.0%,-2.3%,-0.6%
O=C(NC1CCCCCC1)c1c2c(nc3ccccc13)CCN(Cc1ccccc1)C2,u,-0.5%,0.1%,-14.8%,-1.0%,0.0%
Cc1ccc(NS(=O)(=O)c2cc3c(cc2C)OCC(=O)N3)cc1C,-14.5%,x,x,2.5%,x,x
COc1ccc(-c2cn3ccccc3n2)cc1[N+](=O)[O-],u,8.5%,-77.4%,4.3%,4.9%,-3.0%
COC(=O)[C@@H]1CCCN1Cc1ccc2c(c1)CN(Cc1cccn1-c1ccc(Cl)cn1)CCO2,x,x,x,x,-4.2%,x
O=C(Nc1ccc(F)cc1)N1CCC(c2nc3c(nnn3Cc3cccc(Cl)c3)c(=O)[nH]2)CC1,20.6µM*,3.8%,-0.6%,u,1.0%,-5.7%
CC1CC(C)CN(S(=O)(=O)c2ccc(C(=O)Nc3nnc(-c4cccs4)o3)cc2)C1 (configuration not stated),5.01µM*,-0.6%,19.6%,u,-4.2%,-16.5%
Clc1cccc(Cl)c1C1Nc2cccc3cccc(c23)N1,9.2µM*,u,21.0%,u,7.4%,-2.6%
COc1ccc(-c2cc(C(F)(F)F)n3nc(C(=O)N4CCCCC4)cc3n2)cc1OC,25.9µM*,0.2%,-7.0%,-19.4%,-2.5%,-0.4%
O=C(Cn1c(=O)n(Cc2nc(-c3ccccc3)no2)c(=O)c2ccccc21)Nc1cccc(C(F)(F)F)c1,16.4µM*,-1.2%,u,-16.3%,-5.5%,x
O=C(c1cccc(S(=O)(=O)N2CCCC2)c1)c1cccc(S(=O)(=O)N2CCCC2)c1,8.2µM*,-0.4%,28.5%,-14.9%,-2.0%,-0.4%
O=C(NCCOc1ccc(Cl)cc1)c1cccc(S(=O)(=O)N2CCCC2)c1,23.1µM*,-0.5%,x,-0.2%,-2.3%,-1.7%
Cc1ccccc1NC(=O)Nc1ccccn1,u,28.6%,-36.4%,-5.6%,1.1%,-4.5%
O=C(Nc1ccc(Br)cn1)c1coc(=O)c(Br)c1,u,17.8µM*,-8.8%,-1.5%,-4.1%,0.9%
Oc1c(C=NCc2ccncc2)sc2ccccc12,21.2%,14.1µM*,-33.3%,-13.1%,1.5%,-2.1%
SMILES,Nrf2 inh,Nrf2 ARE act,miR-21 act,A549 tox,GRP78 ERSR act,TSG101-PTAP inh
Cc1ccc(CSc2nccc(-c3c(C)nc4ccccn34)n2)cc1,8.2µM*,0.1%,26.8%,-19.8%,-1.9%,-0.5%
O=c1c2ccccc2nc(/C=C/c2ccc([N+](=O)[O-])o2)n1CCCO,20.6µM*,-0.7%,u,23.1µM*,-18.6%,-2.6%
C=CCOc1c(Br)cc(CNc2ccc(NC(=O)CCC)cc2)cc1OCC,14.6µM*,2.7%,8.6%,-17.0%,-7.4%,-8.0%
Cc1ccc(C(=O)N/N=C/c2ccc([N+](=O)[O-])s2)cc1,16.4µM*,-3.5%,u,u,-18.2%,-4.8%
CCn1c(SCC(=O)N2c3ccccc3Sc3ccccc32)nnc1-c1ccco1,23.1µM*,3.1%,-5.8%,-10.4%,-3.4%,-5.5%
CCCN(CC(=O)Nc1ccccc1OC)C(=O)c1ccc2[nH]c3c(c2c1)CC(C)CC3 (configuration not stated),23.1µM*,2.1%,x,u,-2.1%,0.0%
CCOC(=O)[C@H](CCc1ccccc1)N[C@H]1CCCN2CCC[C@@H](C(=O)O)N2C1=O,x,x,x,x,-5.2%,x
O=C(COc1ccc(Cl)cc1)Nc1ccc(C(=O)NCc2cccnc2)cc1,20.6µM*,-0.8%,25.2%,-11.1%,-2.8%,-2.0%
O=C(c1cccnc1)C1CCCN(Cc2ccc3c(c2)CN(C(=O)c2cccs2)CCO3)C1 (configuration not stated),x,x,x,x,-1.6%,x
O=C(Nc1nccs1)c1ccc(Br)o1,u,6.6%,-42.2%,-3.2%,2.4%,-3.5%
N#Cc1ccccc1COc1ccc(/C=C/C(=O)O)cc1,2.31µM*,-2.1%,24.7%,-0.4%,-15.2%,-3.6%
O=C(NCC(c1cccnc1)N1CCN(c2ccccc2)CC1)OCc1ccccc1 (configuration not stated),-19.9%,0.4%,10.4%,-4.2%,-3.1%,-1.7%
Cc1ccc(N=C2NC(=O)/C(=C/c3cn(C)c4ccccc34)S2)cc1C,23.1µM*,0.4%,-18.0%,-18.9%,-2.8%,u
CC(C)(C)c1nn(-c2ccccc2)c2[nH]c(=O)c(CNCc3ccc4c(c3)OCO4)cc12,u,13.5%,0.1%,8.4%,-1.3%,-4.5%
C[C@]12O[C@H](C[C@]1(O)CO)n1c3ccccc3c3c4c(c5c6ccccc6n2c5c31)CNC4=O,x,x,x,x,-9.6%,x
Cc1ccccc1NC(=O)C(Cl)=C(Cl)Cl,-14.4%,23.8%,u,0.0%,35.5µM*,-1.4%

# Assay outcomes deposited in PubChem BioAssay by National Center for Advancing Translational Sciences (NCATS).
